GLD-1 RNA inh – GLD-1-TGE RNA interaction inhibition (C. elegans); Q17339; purified GLD-1 + fluorescein TGE RNA, fluorescence polarization; inhibition, % at 5.96 µM; actives 0.44% (n = 320,000); AID 2280;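 active means percent inhibition above a per-plate cutoff, the plate mean of test compounds plus 3 SD, cut at about 30% in these data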;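 further: 0% = DMSO wells with GLD-1 and probe and 100% = wells lacking GLD-1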
Target sequence (Q17339 whole entry, looked up): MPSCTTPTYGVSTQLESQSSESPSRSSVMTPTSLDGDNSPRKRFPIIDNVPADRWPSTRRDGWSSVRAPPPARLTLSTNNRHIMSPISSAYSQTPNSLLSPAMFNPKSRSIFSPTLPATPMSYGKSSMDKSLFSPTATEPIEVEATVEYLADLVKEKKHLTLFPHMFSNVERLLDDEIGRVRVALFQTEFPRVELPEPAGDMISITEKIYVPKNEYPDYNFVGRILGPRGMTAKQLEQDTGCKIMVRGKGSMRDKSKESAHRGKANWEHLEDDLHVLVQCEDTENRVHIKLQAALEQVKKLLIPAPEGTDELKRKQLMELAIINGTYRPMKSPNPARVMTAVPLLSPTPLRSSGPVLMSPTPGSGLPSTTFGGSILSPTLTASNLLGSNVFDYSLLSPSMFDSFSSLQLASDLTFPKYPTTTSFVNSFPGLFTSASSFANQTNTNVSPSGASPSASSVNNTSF
MEX-5 binding – C. elegans MEX-5 TCR-2 RNA binding activity; MEX-5/FITC-TCR2 RNA binding, fluorescence polarization; active compounds read low; actives 0.38% (n = 300,000); activity score (negative = inhibition of binding), % at 10 µM; AID 1832;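 active means inhibition past about -25% in most replicates, and total fluorescence under double the plate's negative control median, limit read from the data; inconclusive means replicates evenly split on the limit, or fluorescence at least double controls; inactive means too little inhibition in most replicates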;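 further: 0% = DMSO and -100% = 5 µM competing unlabeled TCR2 RNA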
EBV gp42 block – EBV gp42 inhibition | actives 0.42% (n = 220,000) | Fluorescence polarization binding assay, mP read-out | inhibition, % (tested at 21.74 µM) | AID 1085 | Q1HVG2; in the data active means inhibition above about 50%
Bcl-xL primary – inhibitors of human Bcl-xL; AID 2129; Q07817; GST-Bcl-xL / FITC-Bim BH3 peptide fluorescence polarization; actives 0.7% (n = 320,000); inhibition, % at 10.9 µM;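 active means inhibition above the mean of all tested compounds plus 3 SD, cutoff set per campaign, cut at about 30% in these data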;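 further: 0% = DMSO wells and 100% = unlabeled Bim-BH3 peptide competitor; inhibitors lower millipolarization by displacing the labeled peptide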
eLon inh – inhibitors of E. coli Lon protease; P0A9M0; purified E. coli Lon protease, fluorescence polarization; inhibition, % at 7.94 µM; actives 0.42% (n = 360,000); AID 602123; in the data active means inhibition above about 13%, passing the limit was not always enough;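 further: 0% = enzyme with probe and DMSO and 100% = no enzyme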
MCL1 BIM primary – inhibitors of human MCL1 binding to BIM-BH3 peptide. GST-MCL1 / FITC-Bim-BH3 fluorescence polarization. inhibition, % at 10.9 µM. actives 0.68% (n = 320,000). Q07820;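 active means inhibition above the mean inhibition of all tested compounds plus 3 SD, set per campaign, cut at about 40% in these data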;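 further: 0% = DMSO wells and 100% = unlabeled Bim-BH3 peptide control; higher means more loss of mP so more displacement of Bim peptide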
* marks the source's active call; other numbers are inactive results; ? = inconclusive; / = not tested or not shown. In the library only some 1.5% were active in any assay of this set; here they are far more common.

SMILES	GLD-1 RNA inh	MEX-5 binding	EBV gp42 block	Bcl-xL primary	eLon inh	MCL1 BIM primary
Cc1nc2ccc(C(=O)N3CCN(c4ccccc4)CC3)cn2c1N(C)C(=O)CCc1ccccc1	/	/	/	/	-2	/
COc1cc(N2CCCC2)c(OC)cc1/C=C(/C#N)c1ccc(F)cc1	-42	-2	139*	-50	-40	-59
Clc1ccc(-c2nnc3sc(-c4ccc(Br)o4)nn23)c(Cl)c1	-1	-4	-13	0	1	5
CC1CCCN(c2nc3ccccc3nc2C(C#N)S(=O)(=O)c2cccs2)C1 (configuration not stated)	9	-50*	-1	22	-10	18
CCC1Oc2ccc(C)cc2N(CC(=O)N2CCCC2)C1=O (configuration not stated)	5	2	/	4	-7	-7
C#CCN(CC=C)C(=O)c1ccc2nc(C3CCCCC3)oc2c1	11	-3	/	5	-2	11
O=C1N=c2ccccc2=C1c1sc(Nc2ccc(O)cc2)nc1O	/	/	63*	/	0	/
NC(=O)[C@@H]1[C@@H]2C(=O)N(c3ccc(F)cc3)C(=O)[C@@H]2[C@H]2C=Cc3ccccc3N21	20	-7	32	34*	2	32
O=C1c2cccc3c([N+](=O)[O-])ccc(c23)C(=O)N1c1nccs1	25	-1	18	31*	13	28
CC(=O)NCCNc1ccc([N+](=O)[O-])cn1	6	0	-18	4	2	-1
Cc1ccc(CSc2nnc3c(n2)OC2(Nc4ccccc4-3)C(=O)Nc3ccc(F)cc32)cc1 (configuration not stated)	3	-1	151*	5	-12	-1
CC1(C)CC(=O)c2cnc(NCC3CCCO3)nc2C1 (configuration not stated)	8	-5	-11	1	-2	0
NC(=O)c1ccc(-c2nnn(CC(=O)N(C3CCCC3)C3CCS(=O)(=O)C3)n2)cc1 (configuration not stated)	-1	/	/	4	-13	-12
CC1(OC(=O)c2ccc(Cl)nc2)C(=O)C=C2C=C3CCCN3C=C2C1=O (configuration not stated)	12	/	13	13	9	26
Nc1ccc2nc(CCCO)[nH]c2c1	0	-49*	-12	3	-1	2
CCN(CC)c1ccc(C=C2C(=O)OC3(CCCCC3)OC2=O)cc1	-22	5	-89	-21	-7	-46
COc1ccc(-n2c(N)c(C(=O)Nc3c(C)n(C)n(-c4ccccc4)c3=O)c3nc4ccccc4nc32)cc1	15	-12	-1	23	6	23
COc1cc(/C=C2/N=C(c3ccccc3)OC2=O)c(F)cc1OCc1ccccc1	-1	-60*	/	6	3	30
CCn1nc(NC(=O)CC(C)C)c2cc3cccc(C)c3nc21	7	0	/	137*	-3	1
Nc1ccc(O)c(C(=O)O)c1	18	-15	/	35*	/	76*
N#Cc1ccc(C=NN2CCCCCC2)cc1	/	/	/	/	2	/
Cc1c(C(=O)NCCSCc2c(F)cccc2Cl)cnn1-c1ccc(Cl)cc1	2	-4	52*	0	11	2
N#C/C(=C(/O)c1ccc(-c2cccc([N+](=O)[O-])c2)o1)c1nc2ccccc2s1	/	-5	86*	/	-18	/
CCCCn1nc(-c2ccccc2)c2nc3ccccc3nc21	9	?	154*	24	/	20
CC(=O)c1cccc(NC(=O)c2cc(-c3ccco3)nc3ccccc23)c1	8	0	/	-6	-18	-8
Cc1cccc(NC(=O)CN(C)C(=O)C2CCCC2)c1C	0	/	/	-9	-5	-10
NC(=O)/C(=C\c1ccco1)NC(=O)c1ccc(Br)o1	19	-6	/	37*	-15	42*
O=C(CC(=O)N1CCOCC1)N1CCOCC1	/	/	/	/	-8	/
O=C(Cc1ccccc1F)Nc1nc2ccccc2[nH]1	2	-4	6	-1	-3	-8
CC(C)OCC(O)CN1CCN(CCN2C(=O)c3cccc4cccc(c34)C2=O)CC1 (configuration not stated)	14	-59*	/	-3	-4	0
